Data published in PubChem BioAssay AID1903 (Southern Research Specialized Biocontainment Screening …, 2009).
The campaign covered roughly 310,000 compounds. About 1,200 (0.39%) were called active. The rule behind the calls is not given here. Only a sample is shown. Potency and affinity values are given separately.

What follows are compounds tested against Large T antigen (Simian virus 40) (UniProt P03070) (assay: TAg ATPase/helicase activity blockers – biochemical (AID 1903)). Settings: SV40 large T antigen ATPase/helicase inhibition assay; at 20 µM; active compounds read high.
Chain of Large T antigen (Simian virus 40) (P03070 whole entry, looked up): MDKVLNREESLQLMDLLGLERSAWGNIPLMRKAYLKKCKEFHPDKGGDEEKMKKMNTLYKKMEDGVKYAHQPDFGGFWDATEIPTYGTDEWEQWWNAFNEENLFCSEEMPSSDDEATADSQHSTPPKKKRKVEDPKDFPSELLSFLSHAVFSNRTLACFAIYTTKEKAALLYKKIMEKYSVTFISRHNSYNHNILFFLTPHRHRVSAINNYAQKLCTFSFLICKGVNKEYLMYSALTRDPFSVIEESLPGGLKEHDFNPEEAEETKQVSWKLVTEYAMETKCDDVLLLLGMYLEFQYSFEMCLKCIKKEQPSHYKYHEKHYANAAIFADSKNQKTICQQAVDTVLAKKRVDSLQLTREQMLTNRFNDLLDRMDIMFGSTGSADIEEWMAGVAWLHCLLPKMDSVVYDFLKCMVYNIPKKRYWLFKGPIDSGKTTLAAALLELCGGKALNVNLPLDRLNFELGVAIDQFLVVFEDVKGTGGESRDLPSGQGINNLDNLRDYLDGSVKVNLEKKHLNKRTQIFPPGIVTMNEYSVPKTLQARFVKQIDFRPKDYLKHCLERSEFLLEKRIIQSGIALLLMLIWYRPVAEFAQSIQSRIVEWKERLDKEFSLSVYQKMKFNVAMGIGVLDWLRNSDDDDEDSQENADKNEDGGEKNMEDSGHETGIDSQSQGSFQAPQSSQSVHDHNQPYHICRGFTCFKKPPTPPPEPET

inhibition, inactive:
CCN1C(=O)/C(=C\c2ccc(-c3ccc([N+](=O)[O-])cc3OC)o2)SC1=Nc1cccc(C(=O)O)c1 13.7%
Cc1ccc(C(=O)/C=C/c2ccc(-c3ccccc3[N+](=O)[O-])o2)cc1 -1.93%
CCSC1=N/C(=C\c2ccc(-c3ccccc3[N+](=O)[O-])o2)C(=O)S1 45.4%
COC(=O)c1ccccc1-c1ccc(/C=C2\C(=O)N(c3ccccc3)N=C2c2ccccc2)o1 -14%
CC1=NN(c2ccc(Br)cc2)C(=O)/C1=C/c1ccc(-c2ccccc2C(=O)O)o1 33.3%
COc1ccc(OC)c(CNc2ccc([N+](=O)[O-])cc2C)c1 -3.94%
COc1ccc(Br)cc1S(=O)(=O)n1c([N+](=O)[O-])cnc1C -1.15%
C=CCn1cccc(C(=O)Nc2ccc(C)c(C)c2)c1=O 10.4%
Cc1ccc(CNC(=O)COC(=O)Cc2ccc(-c3ccccc3)cc2)cc1 1.94%
CCc1nnc(NC(=O)CCN2C(=O)C3CCCCC3C2=O)s1 (configuration not stated) 8.24%
CCOC(=O)C(C)Sc1nc2c(c(=O)[nH]c(=O)n2C)n1C/C=C(/C)Cl (configuration not stated) 0.445%
CC(=O)Oc1ccc2oc(/C=C/N(C)C)c([N+](=O)[O-])c2c1 13%
CN(C)/C=C/c1oc2ccc(O)cc2c1[N+](=O)[O-] 32%
OC(COc1ccc(CNCCc2ccccc2F)cc1)CN1CCCCC1 (configuration not stated) 5.86%
COCCNC(=S)N/N=C(\C)c1ccc(OC(F)F)cc1 21.1%
COCCNC(=S)N/N=C(\C)c1ccc(OC)cc1 13.8%
COC(=O)c1ccccc1NC(=O)CSc1n[nH]c(C)n1 0.8%
Cc1ccc(Cl)cc1NC(=O)C(NS(=O)(=O)c1cccs1)c1ccccc1 (configuration not stated) 3.94%
CC(C)C(NS(=O)(=O)c1ccc2c(c1)OCCCO2)C(=O)O (configuration not stated) -3.36%
Nc1ccc2nc(-c3ccc(-c4nc5ccc(N)cc5[nH]4)cc3)[nH]c2c1 12.1%
Nc1ccc2nc(-c3ccc(Cl)cc3)[nH]c2c1 28%
Cc1ccc(-n2nc(C(=O)O)nc2-c2ccccc2)cc1 38%
Cc1cc(=O)nc2c3ccccc3n(CC(=O)NCCC3=CCCCC3)n12 2.66%
COc1ccc(S(=O)(=O)N2CCOC2CNC(=O)C(=O)NCCc2ccccc2)cc1C (configuration not stated) 6.95%
C=Cc1ccc(N=Cc2c(O)ccc3ccccc23)cc1 -18.3%
O=[N+]([O-])c1ccc(N2CCOCC2)cc1NCc1ccccc1 5.38%
CN1CCN(/N=C/c2c3ccccc3c(Cl)c3ccccc23)CC1 1.67%
O=C(O)c1ccc(N=Cc2c(O)ccc3ccccc23)cc1 6.09%
COc1cccc(/C=N/N2CCOCC2)c1O 3.29%
Cc1ccc(O)c(N=Cc2cc(Cc3ccccc3)cc([N+](=O)[O-])c2O)c1 15.2%
COc1cccc(C=Nc2ccc3c(c2)OCCO3)c1O 21.9%
CN1CCN(CC(=O)N/N=C\c2c[nH]c3ccccc23)CC1 5.96%
Cc1c(C(=O)N2CCOCC2)c(S(=O)(=O)Nc2ccc(OC(F)(F)F)cc2)c(C)n1C 4.66%
CC(=O)c1c(C)[nH]c(C(=O)OC2CCCCC2=O)c1C (configuration not stated) 6.27%
Cc1ccsc1C=Nc1c(C)n(C)n(-c2ccccc2)c1=O 4.72%
COCCNC(=O)C(c1ccco1)N(C(=O)Cn1nnc2ccccc21)c1ccccc1C (configuration not stated) 2.93%
Cc1ccc(CN2CC(C(=O)N(C)CC(=O)Nc3cccc(F)c3)CC2=O)cc1 (configuration not stated) 25.6%
CC(CC(=O)N(C)c1c(N)n(Cc2ccccc2)c(=O)[nH]c1=O)c1ccccc1 (configuration not stated) 12.7%
COc1ccccc1CNc1nc(S(=O)(=O)c2ccccc2)c(Cl)s1 21.1%
O=C(NC1CCCCC1)C(c1ccco1)N(CCc1ccccc1)C(=O)C(F)(F)F (configuration not stated) 9.43%
COC(=O)c1cccc(NC(=O)c2cnn(C)c2)c1 3.5%
C(=N\Nc1nc(Nc2ccccc2)nc(N2CCOCC2)n1)/c1c[nH]c2ccccc12 5.43%
CN(C)c1nc(N/N=C/c2c[nH]c3ccccc23)nc(N2CCOCC2)n1 27.1%
Oc1cc(Br)ccc1C=Nc1ccc(N2CCCCC2)cc1 10.6%
Oc1c(Br)cc(Cl)cc1C=Nc1ccc(N2CCOCC2)cc1 17.2%
Oc1c(Cl)cc(Cl)cc1C=Nc1ccc(N2CCOCC2)cc1 15.7%
Cc1cc(Br)cc(C=Nc2ccc(N3CCOCC3)cc2)c1O 19.2%
O=C1[C@H]2[C@@H](c3ccc(Cl)cc3)N3C(=O)N(c4cccc(Cl)c4)C(=O)[C@@]3(Cc3ccccc3)[C@H]2C(=O)N1C1CCCCC1 6.67%
Cc1ccc(S(=O)(=O)N2CCN(S(=O)(=O)c3ccc4c(c3)OCCO4)CC2)cc1 2.43%
O=C(C1CCN(C2CC(=O)N(c3ccc(F)cc3)C2=O)CC1)N1CCOCC1 (configuration not stated) 6.36%
COc1ccccc1N1CCN(C(CNS(C)(=O)=O)c2cccnc2)CC1 (configuration not stated) 10%
CCOC(=O)c1[nH]c(C)c(C(=O)N2CCN(c3ccc(F)cc3)CC2)c1C 27.5%
C/C(CC(=O)Nc1ccc2c(c1)OCCO2)=N\NC(=O)COc1cccc(C)c1 6.15%
O=C(COC(=O)[C@@H]1CCCN1S(=O)(=O)c1ccc(Cl)cc1)NC1CCS(=O)(=O)C1 (some centres not stated) 1.86%
CCOc1ccc(/C=N/NS(=O)(=O)c2ccc(C)cc2)cc1OC 12.6%
Cc1ccc(C2C3=C(CCCC3=O)Nc3[nH]c(=S)[nH]c(=O)c32)cc1 (configuration not stated) 23.7%
COC(=O)C1=C(C)Nc2[nH]c(=S)[nH]c(=O)c2C1c1ccc(O)cc1 (configuration not stated) 26.6%
COC1Cc2ccccc2N(C(N)=O)c2ccccc21 (configuration not stated) 11.8%
NS(=O)(=O)c1ccc(CCNC(=O)CSc2nc3ccccc3c3nc(CCN4CCCCC4)nn23)cc1 1.71%
COc1ccc(C2=CC3=C(Br)C(=O)C(C)(OC(=O)c4ccco4)C(=O)C3=CO2)cc1 (configuration not stated) 50.8%
COc1ccc(C2=CC3=C(Br)C(=O)C(C)(OC(=O)c4cccs4)C(=O)C3=CO2)cc1 (configuration not stated) 52.5%
COc1ccc2oc(C)c(C(=O)NN)c2c1 28.3%
O=C(NC1CCS(=O)(=O)C1)Oc1ccc(Cl)cc1 (configuration not stated) 9.05%
O=C(NC1CCS(=O)(=O)C1)Oc1ccccc1 (configuration not stated) 6.71%
O=[N+]([O-])c1ccccc1-c1cc(-c2cc(Cl)ccc2O)n[nH]1 19%
O=[N+]([O-])c1ccccc1-c1cc(-c2ccccc2O)n[nH]1 5.15%
O=C(OCC(=O)N1CCN(c2ccccc2)CC1)c1cccs1 3.9%
O=C(CSc1ccc(-c2nc3ccccc3[nH]2)cn1)Nc1ccc2c(c1)OCCO2 3.79%
CCN(c1ccc(NC(=O)COC(=O)c2ccc(C)s2)cc1)C(C)C 29.8%
CCOC(=O)c1c(C)[nH]sc1=S 15%
CCOC(=O)c1c(N)sc(N)c1C(=O)OCC 36.6%
O=C(NC(=S)Nc1ccccc1[N+](=O)[O-])c1cncc(Br)c1 7.4%
CCOc1ccc(Br)cc1S(=O)(=O)Nc1ccc(C(=O)Nc2ccccc2OC)cc1 11.7%
O=[N+]([O-])c1ccc2c(c1Nc1ccccc1Cl)=NC1(CCCCC1)N=2 14.5%
CCN(CC)C(=O)C(=O)c1cccn1-c1ccc(C#N)cc1 12.2%
O=C(Nc1ccccc1)c1ccc(NCC2CCCO2)c([N+](=O)[O-])c1 (configuration not stated) 16.3%
COc1ccc(NC(=O)NC(C)(C(F)(F)F)C(F)(F)F)cc1 1.34%
CC(NC(=O)Nc1ccccc1O)(C(F)(F)F)C(F)(F)F 10.1%
O=C(Nc1ccccc1N1CCN(C(=O)c2ccc(Cl)cc2)CC1)c1cccnc1 -3.62%
Cc1noc(C)c1CS(=O)(=O)c1ccc([N+](=O)[O-])cc1 4.7%
CC/C(=N\Nc1nncc2ccccc12)c1ccc(F)cc1 0.15%
O=C1CC(N2CCN(c3ccc(F)cc3)CC2)C(=O)N1Cc1cccs1 (configuration not stated) 7.54%
O=C(c1ccncc1)c1ccc(N2CCN(C3CC(=O)N(Cc4cccs4)C3=O)CC2)cc1 (configuration not stated) 4.51%
COc1cc2c(cc1NC(=O)CSc1ccc(Cl)cc1)oc1ccccc12 20.1%
Cc1ccc(C(=O)CSc2nnc(-c3cccnc3)n2N)cc1 13.6%
O=C(COC(=O)CCC(NC(=O)OCc1ccccc1)C(=O)OCC(=O)Nc1ccccc1)Nc1ccccc1 (configuration not stated) 9.57%
O=C(O)/C=C/C(=O)Nc1ccc(-n2nccc2C(F)(F)F)cc1 22.7%
O=C(NN1C(=O)/C(=C/c2ccc(O)cc2)SC1=S)c1ccccc1O 38%
O=C(NN1C(=O)/C(=C/c2cccc(O)c2)SC1=S)c1ccccc1O 0.53%
O=C1/C(=C\c2ccc(Br)cc2)SC(=S)N1NS(=O)(=O)c1ccccc1 5.34%
CC(/C=C1\SC(=S)N(NS(=O)(=O)c2ccccc2)C1=O)=C\c1ccccc1 28.2%
CCCC1NC(=S)N(C2CCCCC2)C1=O (configuration not stated) 1.78%
